Assay results: PubChem BioAssay AID463173 (ICCB-Longwood Screening Facility, Harvard Medical School, 2010)
Among all 52,000 compounds or so, about 1,700 (3.3%) were called active. Cut-off read from the data, not from the text of the source: active = survival mostly below about 52% (no sharp cut-off); inactive = mostly above about 56%. This excerpt belongs to a sample that is enriched for actives.

The compounds below were run on Wild type (assay: S. aureus survival, RN4220 and DeltatarO strains – OD600, teichoic acid synthesis inhibitors, primary screen (AID 463173)). Conditions: S. aureus RN4220 wild type/DeltatarO growth, OD600, 18 h, hits give low values, screened at 18.75 µg/mL (by protocol).
With `COC(=O)c1cc(S(=O)(=O)N2CCN(c3cccc(C)c3)C(C)C2)c[nH]1` (stereo unspecified) the survival was 98% (inactive).
For `CCOC(=O)c1cc(-c2ccccc2)nn1Cc1ccccc1`, the survival was 2% (active).
With `CCc1ccc(NC(=O)[C@H](CSCc2ccccc2)N2Cc3ccccc3C2=O)cc1` the survival was 79% (inactive).
With `Cc1nc(-c2ccccc2)sc1-c1ccc(SCC(=O)Nc2ccc(F)cc2F)nn1` the survival was 30% (inactive).
`Cc1ccc(-c2nc(Cn3c(=O)cc(-c4ccccc4)c4c(C)nn(C)c43)c(C)o2)cc1` was tested, and the survival was 120% (inactive).
With `COc1ccc(C)cc1NC(=O)CN1C(=O)CCc2cc(S(=O)(=O)N3CCOCC3)ccc21` the survival was 128% (inactive).
For `Cc1ccc(S(=O)(=O)c2nc(-c3ccccc3F)oc2N2CCCCC2)cc1`, the survival was 17% (active).
For `O=C(C1CCC(Cn2c(=O)c3sccc3n(Cc3ccccc3)c2=O)CC1)N1CCOCC1` (stereo unspecified), the survival was 95% (inactive).
In the case of `CC(=O)c1ccc(NC(=O)C2CCC(CNS(=O)(=O)c3cccs3)CC2)cc1` (stereo unspecified), the survival is reported as 60% (inactive).
`COCCCNc1ncnc2c1cnn2-c1ccc(F)cc1` was tested, and the survival was 82% (inactive).
For `Cc1ccc(Cl)cc1N1CCN(C(=O)C2CCN(Cc3nc(-c4ccc(Cl)cc4)oc3C)CC2)CC1`, the survival was -4% (active).
With `CCC(C)NC(=O)CSc1nc2ccc(C(C)C)cc2cc1C#N` (stereo unspecified) the survival was 103% (inactive).
For `CCCNC(=O)Cn1nc(-c2ccc(F)cc2)c2cnc3ccc(F)cc3c21`, the survival was 82% (inactive).
For `CC(C)(C)C1CCc2c(sc(NC(=O)c3ccco3)c2C(=O)Nc2ccccc2Cl)C1` (stereo unspecified), the survival was 108% (inactive).
In the case of `Cc1cccc(CN2CCN(CC(=O)Nc3c(C)cccc3C)S2(=O)=O)c1`, the survival is reported as 134% (inactive).
With `COC(=O)c1ccc2c(=O)n(CCCCCC(=O)N3CCN(c4ccc(OC)cc4)CC3)c(=O)[nH]c2c1` the survival was 66% (inactive).
For `COC(=O)c1sccc1S(=O)(=O)N(CC(=O)NCc1ccccc1)c1ccc(C)c(C)c1`, the survival was 14% (active).
With `COc1cccc(-c2cnc(NCc3ccccc3Cl)n2C)c1` the survival was 70% (inactive).
`COC(=O)c1ccc(OC)c(CN2CCCN(Cc3ccc(C)cc3)S2(=O)=O)c1` was tested, and the survival was -3% (active).
`CCNC(=O)c1sc2ccccc2c1Cl` was tested, and the survival was 124% (inactive).
For `CCCCN1C(=O)C(O)(c2c(C)[nH]c3ccccc23)c2cc(Br)ccc21` (stereo unspecified), the survival was 36% (inactive).
`CC(C)Sc1nc2sc3c(c2c(=O)n1-c1ccccc1)CCCC3` was tested, and the survival was -2% (active).
`Cc1ccc(C(=O)N2CCN(c3cccc(Cl)c3)CC2)cc1-n1c(C)nc2cccnc21` was tested, and the survival was 84% (inactive).
With `Cc1cccc(C)c1OC(=O)CSc1nnc(-c2cccs2)o1` the survival was 83% (inactive).
In the case of `Cc1ccc(Cl)c2sc(N3CCN(C(=O)C4CC4)CC3)nc12`, the survival is reported as 76% (inactive).
For `Cc1cccc(C(=O)Nc2ccccc2OCc2cc(=O)n3cc(C)ccc3n2)c1`, the survival was 47% (inactive).
`Cc1cccc(OCC(=O)N(Cc2ccccc2)c2ccccn2)c1` was tested, and the survival was 87% (inactive).
In the case of `Cc1ccc(Cn2ccc(NC(=O)c3cc(-c4ccc(Cl)c(Cl)c4)on3)n2)cc1`, the survival is reported as 74% (inactive).
With `CCOc1ccc(S(=O)(=O)c2c(C(=O)c3ccc(C)c(C)c3)cnc3ccccc23)cc1` the survival was 80% (inactive).
In the case of `CCOC(=O)c1cnc2c(ccc3ccccc32)c1Nc1ccc(Cl)cc1`, the survival is reported as 30% (inactive).
With `CCOc1ccc(N2C(=O)c3n[nH]c(-c4cccs4)c3C2c2cccc(F)c2)cc1` (stereo unspecified) the survival was 60% (inactive).
In the case of `Cc1oc2ncn(CC(C)C)c(=O)c2c1C(=O)NCCCN1CCCCC1`, the survival is reported as 73% (inactive).
With `CC(C)c1ccc(NC(=O)c2cccc3c2C(=O)N(C2CCCCC2)C3)cc1` the survival was 1% (active).
In the case of `COC(=O)c1c(NC(=O)C(C)Oc2ccc(Cl)cc2Cl)sc2c1CCCC2` (stereo unspecified), the survival is reported as 57% (inactive).
For `Cc1nc(Nc2ccc(Cl)cc2)cc(-c2ccccc2)n1`, the survival was -2% (active).
In the case of `O=S(=O)(c1ccccc1)c1nnn2c1nc(NCc1ccc(Cl)cc1)c1sccc12`, the survival is reported as 88% (inactive).
`O=C(Nc1cccc(C(=O)OCc2cc(=O)n3nc(C4CC4)sc3n2)c1)c1ccccc1` was tested, and the survival was 1% (active).
`COc1ccc(NC(=O)Nc2cccc(-c3cn4cccnc4n3)c2)cc1` was tested, and the survival was 77% (inactive).
For `Cc1cc(C)cc(NC(=O)N2CCC(CN3CCc4ccccc4C3)CC2)c1`, the survival was 81% (inactive).
For `CCOC(=O)c1c(NC(=O)C2c3ccccc3Oc3ccccc32)sc2c1CCC(CC)C2` (stereo unspecified), the survival was 65% (inactive).
With `COc1ccc(N2CCN(C(=O)CN(c3cccc(C(F)(F)F)c3)S(C)(=O)=O)CC2)cc1` the survival was 110% (inactive).
`Cc1cc(C)n(-c2nnc(Nc3ccc(C(C)C)cc3)c3ccccc23)n1` was tested, and the survival was 74% (inactive).
In the case of `Cc1oc(-c2ccc(Cl)cc2)nc1CS(=O)CC(=O)N1CCN(c2cccc(C(F)(F)F)c2)CC1` (stereo unspecified), the survival is reported as 80% (inactive).
`Cc1cccc(C(=O)Nc2cccc(OCc3cc(=O)n4c(C)csc4n3)c2)c1` was tested, and the survival was 79% (inactive).
For `COc1ccccc1OCC(=O)N1CCC(c2nc3ccccc3o2)CC1`, the survival was -12% (active).
For `CCc1cccc(CC)c1N(COC)C(=O)Cn1c(CC)nc2ccccc21`, the survival was 74% (inactive).
`CCOC(=O)c1c(NC(=O)COc2cccc(C)c2C)sc2c1CCC(CC)C2` (stereo unspecified) was tested, and the survival was 78% (inactive).
With `Cc1cccc(-c2nc(CSCC(=O)N3CCN(c4ccccc4)CC3)c(C)o2)c1` the survival was 18% (active).
With `O=C(CN1C(=O)COc2ccc(S(=O)(=O)N3CCOCC3)cc21)N1CCN(c2ccccc2F)CC1` the survival was 100% (inactive).
With `Cc1cccc(NC(=O)c2oc3ccccc3c2NC(=O)c2cc(=O)c3cc(Cl)ccc3o2)c1` the survival was 85% (inactive).
In the case of `Cc1cc(C)cc(N2C(=O)N(Cc3cc(=O)n4ccccc4n3)c3ccccc3S2(=O)=O)c1`, the survival is reported as 127% (inactive).
With `CCc1ccc2oc(-c3cc(NC(=O)c4cccs4)ccc3Cl)nc2c1` the survival was 12% (inactive).
`CCc1ccccc1N(C)C(=O)c1cc2c(s1)-c1c(C)cccc1OC2` was tested, and the survival was 69% (inactive).
For `CC1=C(C(=O)Nc2cccc(C(F)(F)F)c2)C2(CCCCC2)OC1=O`, the survival was 88% (inactive).
In the case of `Cc1cccn2c(=O)c(C(=O)N3CCN(c4ccccc4)CC3)cnc12`, the survival is reported as 22% (inactive).
With `CCCN1C(=O)c2ccccc2CC1(C)C(=O)NC1CCCCC1` (stereo unspecified) the survival was 85% (inactive).
In the case of `CCCc1cc(=O)oc2cc(C)c3c(-c4cccc(OC)c4)coc3c12`, the survival is reported as 74% (inactive).
With `CCOC(=O)c1ccc(NC(=O)C2CCCN(c3ccc(Sc4ccc(C)cc4)nn3)C2)cc1` (stereo unspecified) the survival was 80% (inactive).
For `O=S1(=O)c2ccccc2N(Cc2ccc(Cl)cc2)c2ccccc21`, the survival was 129% (inactive).
With `CCc1ccccc1NC(=O)Nc1ccc2snnc2c1` the survival was 82% (inactive).
In the case of `O=C(CSc1c2c(nc3ccc(Cl)cc13)CCCC2)N1CCN(c2ccc(Cl)cc2)CC1`, the survival is reported as 53% (inactive).
